This is a sample that favours compounds with a hit; in the whole collection about 19% have one here.
S-ASM inh: inhibitors of human secretory acid sphingomyelinase | P17405 | placental ASM, HMU-PC fluorogenic substrate, 60 min | Potency, µM (top dose mostly 57.5 µM), without a hit: at the highest dose activity change, negative = inhibition, most hits filed as inhibitors | 0.006% of 340,000 active | AID 504937; note: potency is the fitted concentration of half-maximal effect
Target sequence (P17405 47-631 limits assumed): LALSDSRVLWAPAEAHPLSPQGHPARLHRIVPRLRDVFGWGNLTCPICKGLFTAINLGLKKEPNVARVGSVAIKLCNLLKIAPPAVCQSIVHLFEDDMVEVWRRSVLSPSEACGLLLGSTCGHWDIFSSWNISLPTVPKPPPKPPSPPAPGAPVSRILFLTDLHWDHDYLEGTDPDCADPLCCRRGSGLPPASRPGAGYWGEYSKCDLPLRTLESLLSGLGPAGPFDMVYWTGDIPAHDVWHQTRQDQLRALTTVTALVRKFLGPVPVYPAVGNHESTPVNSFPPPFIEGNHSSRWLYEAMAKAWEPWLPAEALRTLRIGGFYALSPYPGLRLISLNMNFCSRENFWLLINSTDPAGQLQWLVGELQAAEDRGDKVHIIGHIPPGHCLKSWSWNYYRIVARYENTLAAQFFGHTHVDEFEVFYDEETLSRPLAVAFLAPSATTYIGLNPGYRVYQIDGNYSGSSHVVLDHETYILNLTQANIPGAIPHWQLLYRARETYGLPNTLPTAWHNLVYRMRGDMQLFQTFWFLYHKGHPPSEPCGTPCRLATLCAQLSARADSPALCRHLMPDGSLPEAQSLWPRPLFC
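Fluorescence read-out (Ex 386 nm, Em 447 nm) after stopping the reaction at pH 10. Enzyme: ASM from human placenta; substrate HMU-PC0, 9 uM final; 60 min, 37 °C. Compound preincubation 10 min, ambient temperature.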
TDP1 cell noCPT: qHTS for Inhibitors of human tyrosyl-DNA phosphodiesterase 1 (TDP1): qHTS in cells in absence of CPT. DT40 Tdp1-/- hTDP1 cells, no CPT, ATP luminescence, 48 h. Potency, µM (titrated, usually from 46.2 µM), for the others: at the highest dose activity change, negative = growth inhibition, usual class: inhibitors. 15% of 420,000 active; note: potency is the fitted concentration of half-maximal effect; % is set by controls: 0 for no effect and ±100 for the full control effect; nearly all actives have a fitted effect of over 55% in size
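Compound effects on proliferation are scored in DT40 Tdp1-/-;hTDP1 cells in the absence of CPT. ATP levels (CellTiter-Glo luminescence) are recorded after a ≥48 hr, 37 °C incubation.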
TGFb SMAD3 inh: inhibitors of TGF-b signaling. HepG2 CAGA-GFP TGF-b/SMAD3 reporter, GFP fluorescence, 18 h; TGF-beta stimulated, 500 pg/mL final. Potency, µM (series often up to 46.1 µM), without a hit: at the top dose activity, negative = inhibition, hits mostly inhibitors. 1.2% of 410,000 active; note: potency is the fitted concentration of half-maximal effect; % is set by controls: 0 for no effect and ±100 for the full control effect; nearly all actives have a fitted effect of over 65% in size
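Using HEPG2 CAGA-GFP reporter cells at 1000 cells/well, we pinned test compounds, stimulated with recombinant TGF-beta (500 pg/mL final) and measured total well GFP after 18 h.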
DT40 TDP1 CPT: growth inhibition of DT40 Tdp1-/-;hTDP1 cells with camptothecin (screen for TDP1 inhibitors). chicken DT40 Tdp1-/-;hTDP1 cells + 20 nM CPT, ATP luminescence, 48 h. Potency, µM (titrated, usually from 46.2 µM), without a hit: at the highest dose activity change, negative = growth inhibition, hits mostly inhibitors. 12% of 420,000 active. AID 686979; note: potency is the fitted concentration of half-maximal effect; % is set by controls: 0 for no effect and ±100 for the full control effect; nearly all actives have a fitted effect of over 55% in size
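Chicken DT40 Tdp1-/- cells complemented with human TDP1, 400 cells/well, exposed to compounds plus 20 nM camptothecin for at least 48 h at 37 C; viability read as ATP content by CellTiter-Glo luminescence.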
IL1B secr inh: inflammasome signaling inhibition, IL-1 beta readout; THP-1 LPS/ATP IL-1B secretion, AlphaLISA, 16 h; stronger effect = lower value; activity change, % at 57.5 µM; 4.7% of 360,000 active; AID 743279; in the data active = activity change below about -50%; inconclusive = mostly about -30% to -49%; note: % is set by controls: 0 for no effect and ±100 for the full control effect
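Secreted IL-1B measured by AlphaLISA bead assay after 16 h compound exposure of THP-1 cells; compounds (final up to 57.5 uM) added 1 h before LPS (250 ng/mL) and ATP (1.25 mM) stimulation; lower signal means less secretion.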
HepG2 tox: kills HepG2 cells in TGF-b inhibitor counter-screen | 0.76% of 410,000 active | HepG2 CAGA-GFP viability, ATP luminescence, 18 h | Potency, µM (top dose mostly 46.1 µM), for the others: top-dose activity change, negative = cytotoxicity, most hits filed as cytotoxic; note: potency is the fitted concentration of half-maximal effect
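CellTiter-Glo luminescence gave cytotoxicity after 18 hours at 37 degrees C. The cells were HepG2 CAGA-GFP in 1% FBS DMEM, stimulated with 500 pg/mL TGF-beta after compound addition. %Activity was normalised to no-cell wells (complete cell-killing) and DMSO (no toxicity), and curves were fitted and classified.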
Numbers without * were called inactive. Unless noted, calls come from the whole dose curve; as a rule, active = well fitted curve in the direction sought with a large enough effect; inconclusive = small, poorly fitted or top-dose-only effect, or another doubt; inactive = no such curve, though single readings can be large; an effect the other way counts as inactive or inconclusive.

What do the screens show for `Cc1ccccc1C(=O)c1c[nH]c(C(=O)NCc2ccco2)c1`?
S-ASM inh: 0%; TDP1 cell noCPT: inconclusive; TGFb SMAD3 inh: 2%; DT40 TDP1 CPT: inconclusive; IL1B secr inh: -52*; HepG2 tox: -9%

Results for CCC(Sc1nc2ccsc2c(=O)n1-c1ccc(Cl)c(C)c1)C(=O)NCc1ccco1 (centres undefined) ?
S-ASM inh: -16%; TDP1 cell noCPT: inconclusive; TGFb SMAD3 inh: -18%; DT40 TDP1 CPT: inconclusive; IL1B secr inh: -71*; HepG2 tox: -17%

What do the screens show for `COC(=O)Nc1nc2ccc(SC(C)C)cc2[nH]1`?
S-ASM inh: -8%; TDP1 cell noCPT: 3.3µM*; TGFb SMAD3 inh: inconclusive; DT40 TDP1 CPT: 0.82µM*; IL1B secr inh: 34; HepG2 tox: -11%

Results for Cc1ccc2scc(N3CCN(c4ccccc4)CC3)c(=O)c2c1 ?
TDP1 cell noCPT: inconclusive; TGFb SMAD3 inh: -9%; DT40 TDP1 CPT: inconclusive; HepG2 tox: -13%

What do the screens show for `Cn1c(SCc2ccccc2)nnc1-c1ccco1`?
S-ASM inh: -1%; TDP1 cell noCPT: inconclusive; TGFb SMAD3 inh: 6%; DT40 TDP1 CPT: 5%; IL1B secr inh: -2; HepG2 tox: -2%

What do the screens show for `COc1ccccc1N1CCN(C2CCCN(C(=O)CCN3CCCCO3)C2)CC1` (centres undefined)?
S-ASM inh: -1%; TDP1 cell noCPT: 16%; TGFb SMAD3 inh: 9%; DT40 TDP1 CPT: 2%; IL1B secr inh: 30; HepG2 tox: 3%

Results for Cc1c(NC(=O)CSCc2c(F)cccc2Cl)c(=O)n(-c2ccccc2)n1C ?
S-ASM inh: -2%; TDP1 cell noCPT: -19%; TGFb SMAD3 inh: -1%; DT40 TDP1 CPT: 10%; IL1B secr inh: -4; HepG2 tox: -1%

What do the screens show for `CCN(c1ncnc2c1cnn2-c1cc(Cl)ccc1C)C1CCCCC1`?
TDP1 cell noCPT: 15µM*; TGFb SMAD3 inh: inconclusive; DT40 TDP1 CPT: 15µM*; HepG2 tox: -33%

What do the screens show for `C#CC[N+]1(CC#Cc2ccccc2)CCCCC1`?
S-ASM inh: 0%; TDP1 cell noCPT: 16µM*; TGFb SMAD3 inh: inconclusive; DT40 TDP1 CPT: 16µM*; IL1B secr inh: 11; HepG2 tox: -8%

Results for NCCCCCc1nnc(SC/C=C/c2ccccc2)o1 ?
S-ASM inh: 4%; TDP1 cell noCPT: 23µM*; TGFb SMAD3 inh: inconclusive; DT40 TDP1 CPT: 18µM*; IL1B secr inh: -1; HepG2 tox: -20%

What do the screens show for `CCc1cc(=O)oc2c(CNCc3c(F)cccc3Cl)c(O)ccc12`?
S-ASM inh: inactive; TDP1 cell noCPT: -2%; TGFb SMAD3 inh: 0%; DT40 TDP1 CPT: 18µM*; IL1B secr inh: 10; HepG2 tox: -4%

Results for O=C(CNc1ccccc1Cl)c1ccc(Br)cc1 ?
S-ASM inh: -4%; TDP1 cell noCPT: inconclusive; TGFb SMAD3 inh: -8%; DT40 TDP1 CPT: inconclusive; IL1B secr inh: -77*; HepG2 tox: -2%

How did CCOC(=O)CN1C(=O)C(O)(CC(=O)c2ccco2)c2ccccc21 (centres undefined) do in these assays?
S-ASM inh: 0%; TDP1 cell noCPT: inconclusive; TGFb SMAD3 inh: inconclusive; DT40 TDP1 CPT: inconclusive; IL1B secr inh: 10; HepG2 tox: 2%

What do the screens show for `NS(=O)(=O)c1ccc(NC(=O)Nc2ccc(C(F)(F)F)cc2)cc1`?
S-ASM inh: -13%; TDP1 cell noCPT: 18µM*; TGFb SMAD3 inh: 26%; DT40 TDP1 CPT: inconclusive; IL1B secr inh: -58*; HepG2 tox: -38%

What do the screens show for `Cc1nc(NC(=O)c2ccccc2)sc1-c1cc(C(=O)NCCO)nn1Cc1ccccc1`?
TDP1 cell noCPT: -16%; DT40 TDP1 CPT: 22%; IL1B secr inh: inconclusive

How did CCOP(=O)(OCC)C(NC(=O)c1cc([N+](=O)[O-])cc([N+](=O)[O-])c1)C(F)(F)F (centres undefined) do in these assays?
S-ASM inh: -2%; TDP1 cell noCPT: -13%; TGFb SMAD3 inh: -3%; DT40 TDP1 CPT: -1%; IL1B secr inh: -16; HepG2 tox: -3%

What do the screens show for `CCOc1ccc(NC(=O)c2sc3nc(N4CCOCC4)c4c(c3c2N)CCCC4)cc1`?
S-ASM inh: 333%; TDP1 cell noCPT: inconclusive; TGFb SMAD3 inh: -6%; DT40 TDP1 CPT: inconclusive; IL1B secr inh: 4; HepG2 tox: 3%

What do the screens show for `Cc1ccc(N(C(=O)c2snc(C(N)=O)c2N)C(CC(C)C)C(=O)NC2CCCC2)cc1` (centres undefined)?
S-ASM inh: 272%; TDP1 cell noCPT: inconclusive; TGFb SMAD3 inh: 1%; DT40 TDP1 CPT: inconclusive; IL1B secr inh: 3; HepG2 tox: -8%

Results for Cc1nc(C/C(=N\N)c2ccc(O)cc2O)cs1 ?
S-ASM inh: -1%; TDP1 cell noCPT: -10%; TGFb SMAD3 inh: 16%; DT40 TDP1 CPT: -5%; IL1B secr inh: 31; HepG2 tox: 4%

What do the screens show for `CCCc1[nH]n(-c2ccc([N+](=O)[O-])cc2)c(=O)c1C=NCCCn1ccnc1`?
S-ASM inh: 0%; TDP1 cell noCPT: -70%; TGFb SMAD3 inh: -4%; DT40 TDP1 CPT: -14%; IL1B secr inh: -23; HepG2 tox: -17%

Results for COc1cc(C(=O)N2CCN(c3cccc(Cl)c3)CC2)ccc1OCC(=O)N1CCOCC1 ?
TDP1 cell noCPT: inconclusive; TGFb SMAD3 inh: -11%; DT40 TDP1 CPT: inconclusive; IL1B secr inh: -12; HepG2 tox: -25%

What do the screens show for `CO[C@@H]1CN(C)C(=O)c2ccc(NC(C)=O)cc2OC[C@@H](C)N(C(=O)NC2CCCCC2)C[C@H]1C`?
TDP1 cell noCPT: 6%; DT40 TDP1 CPT: -5%; IL1B secr inh: 29
